Bioassay records (PubChem BioAssay)
A549 viability – Nrf2 qHTS screen for inhibitors: counterscreen for cytotoxicity; 390,000 compounds, 0.16% hits; A549 ARE-Fluc cells, CellTiter-Fluor viability, 18-24 h; AID 504648, 2011; Potency, µM (doses to about 46 µM), actives largely listed as inhibitors
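Cytotoxicity counterscreen: CellTiter-Fluor fluorescence was measured in A549 ARE_Fluc cells after 18-24 h of compound exposure in a concentration series. The subsequent BugLite luminescent read reports ARE-luciferase activity.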
Nrf2 block – Nrf2 qHTS screen for inhibitors; A549 ARE-Fluc reporter, luciferase luminescence, 18-24 h; Potency, µM (series often up to 46 µM), actives largely listed as inhibitors; 360,000 compounds, 2.1% hits; AID 504444, 2011; further: nearly all actives have a fitted effect of over 60% in size
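Nrf2 activity is the BugLite luminescence, read 15 min after reagent at room temperature, following CellTiter-Fluor cytotoxicity readout (30 min, 37C). Compound titrations were applied for 18-24 h to 5000 A549 ARE_Fluc cells/well in 5% FBS OPTI-MEM.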
Epigenetic derep – Quantitative High-Throughput Screen for Regulators of Epigenetic Control | 280,000 compounds, 0.2% hits | murine LDR cells, GFP reporter derepression, 30 h | Potency, µM (highest dose often 53.9 µM), actives largely listed as activators; further: nearly all actives have a fitted effect of over 60% in size
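GFP-positive cell count by laser-scanning cytometry (objects 20–120 um) after 30 h, 37 C compound exposure of murine LDR cells; reporter is CMV-GFP integrated at a silenced locus, inducible by HDAC or DNMT inhibitors.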
PINK1 expr mod – A Quantitative High throughput Screen to Identify Chemical Modulators of PINK1 Expression | PINK1 immunofluorescence, high-content cytometry, 24 h | Potency, µM (highest dose often 76.6 µM), most hits filed as activators | 410,000 compounds, 0.2% hits; active means well fitted activation curve with a large enough effect; inconclusive means small, poorly fitted or top-dose-only effect; cell line not stated here; further: nearly all actives have a fitted effect of over 65% in size
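Measures PINK1 amount and localization on or inside mitochondria by immunofluorescence. Stable cells get compounds at 5 concentrations for 24 hours before fixation and staining; CCCP controls included.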
Nrf2 activator – qHTS of Nrf2 Activators; Potency, µM (titrated, usually from 46.1 µM), most hits filed as activators; 410,000 compounds, 0.31% hits; AREc32 ARE-luciferase reporter (MCF7-derived line), luminescence, 24 h; further: nearly all actives have a fitted effect of over 65% in size
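AREc32 cells carrying an ARE-driven firefly luciferase, 1000 cells/well in OPTI-MEM with 5% FBS, dosed after overnight attachment and incubated 24 hr at 37 deg C. Steady-Glo luminescence read after 30 min at RT.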
Large screens that a line does not name were inactive. Shown are actives, neighbours in structure and some others; about 2.4% of the full set was active somewhere. Unless noted, the call rests on the fitted dose curve; in most records, active means well fitted curve in the direction sought with a large enough effect; inconclusive means small, poorly fitted or top-dose-only effect, or another doubt; inactive means no such curve, though single readings can be large; an effect the other way counts as inactive or inconclusive.

COC(=O)c1cc2oc(C)cc2n1Cc1c(C)cc(C)cc1C	none
COc1cccc(NS(=O)(=O)c2ccc3c(c2)NC(=O)C(C)S3)c1 (configuration not stated)	Nrf2 block 21µM (no result: Epigenetic derep)
Cc1ccc(C2C3CN(C(C)C)CC=C3C(C#N)=C(N)C2(C#N)C#N)cc1 (configuration not stated)	PINK1 expr mod 25µM
O=C(C1CCC1)N1CCc2cc(S(=O)(=O)Nc3ccc4c(c3)OCCO4)ccc21	Nrf2 block inconclusive
Cc1nc(-c2cccc(NC(=O)Nc3ccc([N+](=O)[O-])cc3)c2)no1	A549 viability inconclusive, PINK1 expr mod inconclusive (no result: Nrf2 block)
CN(C)c1ncnc2c1ncn2C1OC(CO)C(O)C1O (configuration not stated)	Nrf2 block inconclusive
O=C(CSc1ncc2c(n1)-c1ccccc1N(Cc1ccc(F)cc1)S2(=O)=O)c1ccc(Cl)cc1	none
CC(=O)Nc1cccc(S(=O)(=O)N2CCCN(S(=O)(=O)c3ccc4c(c3)OCCO4)CC2)c1	Nrf2 block 14.6µM (no result: Epigenetic derep, PINK1 expr mod, Nrf2 activator)
O=S1(=O)N=C(Oc2ccc3ccccc3c2)c2ccccc21	none (no result: Epigenetic derep, PINK1 expr mod, Nrf2 activator)
O=[S+]([O-])(c1ccc(-c2ccccc2)cc1)N1CCN([S+](=O)([O-])c2ccc3c(c2)OCCO3)CC1	none (no result: Epigenetic derep, PINK1 expr mod, Nrf2 activator)
Cn1c(=O)n(/N=C/c2ccccc2)c2ccccc21	Nrf2 activator 11µM
O=C(/C=C/c1ccccc1)NC(=S)NNC(=O)c1cccnc1	none
CCn1c(CNc2ccc(Cl)cc2)nnc1SCc1ccc(C)cc1	none
CCc1ccc(/C=C(/C#N)c2nc(-c3ccc(C)cc3)cs2)cc1	none
O=C(Cn1nc2ccccc2n1)N1CCOc2ccc(CN3CCc4sccc4C3)cc2C1	none (no result: A549 viability, Nrf2 block, Epigenetic derep, Nrf2 activator)
CC1CC=CC2C1C(=O)N(Cc1ccccc1)C2c1ccc(Br)cc1F (configuration not stated)	none (no result: Epigenetic derep, PINK1 expr mod, Nrf2 activator)
CCOC(=O)c1cc(-c2ccccc2)n(CCC(=O)Nc2ccc(Cl)c(C(F)(F)F)c2)c1C	A549 viability inconclusive, PINK1 expr mod inconclusive (no result: Nrf2 block)
CCC(=O)N1CCc2cc(S(=O)(=O)Nc3ccc4c(c3)OCCO4)ccc21	Nrf2 block 21µM
O=C(Nc1ccccc1)C(Cl)C(=O)c1ccccc1 (configuration not stated)	Nrf2 activator 14µM (no result: Epigenetic derep)
Cc1nc(C)c(C(=O)NCCC(c2ccccc2)c2ccccc2)o1	Nrf2 block 10µM
Cc1cccc(NS(=O)(=O)c2ccc3c(c2)[C@H]2C=CC[C@H]2[C@@H](c2ccc(F)cc2)N3)c1	Nrf2 block 18µM
CC(/C=C/c1ccco1)=N/NC(=O)c1ccccc1Cl	Nrf2 block inconclusive, Nrf2 activator inconclusive
CC(=O)C1=C(C)OC(N)=C(C#N)C1c1cccc([N+](=O)[O-])c1 (configuration not stated)	none
COc1ccc(NC(=S)NC(NC(=O)c2cccc(Cl)c2)C(Cl)(Cl)Cl)c([N+](=O)[O-])c1 (configuration not stated)	A549 viability inconclusive, Nrf2 block 26µM, PINK1 expr mod inconclusive
CN(Cc1ccco1)c1ccnc(-c2ccccc2C(F)(F)F)n1	none (no result: A549 viability, Nrf2 block, Epigenetic derep, Nrf2 activator)
CC(C)c1ccc(NC(=O)CSc2nc(=O)n(Cc3ccccn3)c3c2CCC3)cc1	none (no result: Nrf2 block)
Cc1cc(Nc2ccc(C)c(Cl)c2)n2nc(-c3ccccc3)nc2n1	Epigenetic derep 11µM, PINK1 expr mod inconclusive
Oc1ccc(/C=N/n2cnn(Cc3ccccc3Cl)c2=S)c(O)c1	none
COc1ccccc1N1CCN(Cc2nc(-c3ccc(F)cc3)oc2C)CC1	Nrf2 block inconclusive
Cc1ccc(/C=N/NC(=O)CCSc2ccccc2)cc1	none
Cc1ccc(-n2ncc(C(=O)NCc3ccc4c(c3)OCO4)c2C2CCN(C(=O)OC(C)(C)C)CC2)cc1C	Nrf2 block 18.4µM
O=C(Nc1ccccn1)c1ccc(Br)s1	Nrf2 block inconclusive, Nrf2 activator 15.8µM (no result: Epigenetic derep)
